The results in this text go back to PubChem BioAssay AID652067 (The Scripps Research Institute Molecular Screening Center, 2013).

About 5,400 (1.5%) of roughly 370,000 compounds were called active. Shown is part of a subset that was picked to be rich in actives. Values without a mark were called inactive.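 Rule for the calls: active = activation above the mean of all tested compounds plus 3 SD (cut at about 5.5% in these data); inactive = the rest.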

The assay relates to DAF-12 nuclear receptor (Haemonchus contortus). The experiment in a line: H. contortus DAF-12 nuclear receptor activators, primary screen, cell-based, luminescence, HEK293, lit1-tk-luc reporter (AID 652067).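 Note: 100% = response to 3 µM Δ7-dafachronic acid high control.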 Particulars: HEK293 hcDAF-12 lit1-tk-luc reporter, at 6.8 µM, stronger effect = higher value, 0% DMSO, 100% Δ7-dafachronic acid.
For the compound `Cc1ccc(OCc2nnc(SC/C=C/c3ccccc3)n2Cc2ccco2)cc1`, the activation was -1.14%. Then `COC(=O)[C@]12C[C@H](CC(=O)NCc3ccccc3)C(=O)N(CCC3=CCCCC3)C1=C[C@H](C(C)C)O[C@@H]2C1CC1`, with -1.01%. To `NC(=O)CSc1c[nH]c2ccccc12` belongs 6.34% (active); to `Cn1cnc(C(F)(F)F)c1-c1ccc([N+](=O)[O-])cc1`, -1.54%; to `CCc1ccc(CNC(=O)CCc2nc(-c3cccs3)no2)cc1`, 0.59%. To `CC(=O)N1CCc2cc(S(=O)(=O)NCCC(=O)N3CCCC3)ccc21` belongs 1.64%. For `COc1ccc(CNC(=O)COc2ccccc2C(=O)c2cnn(-c3ccccc3)c2)cc1OC`, the activation is 3.06%. Then `COc1cccc(/C=C(/CC(=O)Nc2ccc(N3CCOCC3)cc2)c2nc3ccccc3s2)c1`, with 6.15% (active); and `CCOC(=O)[C@@]12CCC3=C1N(CCC3)C(=O)[C@H](CC(=O)N1CCN(C(=O)c3ccco3)CC1)C2`, with 0.92%. Then `COC(=O)C1=C(C)N(Cc2ccc(C(F)(F)F)cc2)C(=NCc2ccccc2)NC1c1ccccc1C(F)(F)F` (stereo not drawn), with 0.56%. Then `COc1ccc2cc(C(=O)C3CCCN(C(=O)c4sc(C)nc4C)C3)ccc2c1` (stereo not drawn), with -2.25%; and `Cc1[nH]nc2c1C(c1ccc(Br)cc1)NC2=O` (stereo not drawn), with 1.05%.

With `CCOC(=O)C1CSCCS(=O)(=O)N1Cc1ccc(Cl)cc1` (stereo not drawn), the activation is -2.38%. On to `CS(=O)(=O)Nc1ccccc1C(=O)OCC(=O)NC1CC1`, for which the activation was 0.83%. In the case of `Cc1ccccc1C(=O)N[C@H](C(=O)N1CCC[C@H]1C(=O)NCc1ccccc1)C(C)C`, the activation is 6.82% (active). `Cc1cc(C)c(/C=C2\C(=O)Nc3ccccc32)[nH]1`: the activation is 6.61% (active).

On to `COc1ccc(-c2cc(C(=O)NC(C(=O)O)C(C)C)c(C)o2)cc1OC` (stereo not drawn), for which the activation was 1.96%. With `CCN(CC)CCn1c2c(c(SCC(=O)Nc3nc4ccccc4s3)nc1=O)CCCC2`, the activation was 1.05%. As to `Cc1cc(C)cc(NC(=O)N2CCC(N(C)CCC(C)C)CC2)c1`, the activation is -0.86%.

For `Cc1ccccc1NC(=O)C1CCN(c2ncccn2)CC1`, the activation was 0.03%. Then `O=c1[nH]c(CCl)nc2cc(-c3ccc(Cl)cc3)sc12`, with 7.46% (active); and `c1ccc(-c2cc(-c3ccccc3)[nH]n2)cc1`, with 11.7% (active); and `CCC(=O)N(Cc1cc2ccccc2[nH]c1=O)c1ccc(OC)cc1`, with -1.6%. `CC(C)Cn1c(CCC(=O)O)ccc1-c1cccs1`: the activation is -0.34%. Then `O=C(CSc1nnc(-c2ccccc2)n1Cc1ccco1)Nc1ccccc1-c1ccccc1`, with -2.62%; and `COc1ccc(-n2c(SCC(=O)Nc3ccc4cn[nH]c4c3)nnc2-c2cccnc2)cc1`, with -1.7%. Consider `O=[N+]([O-])c1cc(Br)c(O)c(/C=N/Nc2nc3ccccc3s2)c1`, for which the activation was 5.75% (active). With `COC(=O)c1ccc(CN2C(=O)[C@]3(OCCC=C[C@H]3C)c3c(Br)cccc32)cc1`, the activation is -3.24%. Then `Cc1ccc(C)c(NC(=O)C(OC(=O)c2ccc(C)s2)c2ccccc2)c1` (stereo not drawn), with 5.84% (active); and `CC(C)CC(=O)NC(=S)NNC(=O)c1cccc([N+](=O)[O-])c1`, with 1.89%; and `CSCC[C@H](NC(=O)OC(C)(C)C)C(=O)N/N=C/c1cc2ccc(C)cc2nc1Cl`, with -0.35%. As for `Cc1cc(NCCc2c[nH]c3ccccc23)ccc1Oc1cccnc1`, the activation was -1.55%.

Turning to `O=C(c1ccco1)N1CCN(C(=O)c2cc(-c3ccccc3F)no2)CC1`, the activation is 0.36%. Turning to `COc1ccc(C2CC(c3cccs3)=Nc3ccccc3S2)cc1OC` (stereo not drawn), the activation is 7.77% (active).

`CCc1cc2c(=O)c(-c3ccon3)c(N)oc2cc1OC`: the activation is 7.31% (active). To `COc1ccc(OC)c(NC(=O)c2cccc(S(=O)(=O)N3CCN(C(C)=O)CC3)c2)c1` belongs 0.25%.

With `CCS(=O)(=O)c1cc([N+](=O)[O-])c(Sc2ccccc2N)s1`, the activation is 7.01% (active). Then `COc1ccc2oc(N)c(C=O)c(=O)c2c1`, with -0.56%. Then `O=C(NCCCn1ccnc1)c1cc(Br)c(Br)s1`, with -2.07%. Regarding `Cc1ccc(N)cc1CN1CCN(c2ncc(Cc3ccccc3)cn2)CC1`, the activation was -1.34%. As to `O=C(COc1ccccc1Cl)Nc1ccccc1C(=O)NC1CC1`, the activation is 0.7%. To `CCOc1ccccc1-c1cc(C(=O)N/N=C(\C)c2cccnc2)c2ccccc2n1` belongs 1.52%; to `Cc1ccc2nc(-c3ccc(CN4CCC(n5cc(-c6ccccc6)[nH]c5=O)CC4)cc3)c(-c3ccccc3)nc2c1`, -2.64%; to `Cc1cc2c(nc1C)CCCN2C`, 1.19%. Take `COCCCNc1nc2ccccc2nc1NS(=O)(=O)c1ccc(F)cc1`: the activation is 4.77%. Regarding `COc1ccc2c(CC(=O)OCC(=O)Nc3ccccc3[N+](=O)[O-])coc2c1`, the activation is 0.19%. Regarding `O=c1cc(-c2ccccc2)[nH]c2cc(F)ccc12`, the activation is -0.52%. To `O=S(=O)(c1ccc(Br)cc1)c1nc(-c2ccccc2)oc1N1CCOCC1` belongs 1.01%. On to `Cc1cccc(N2CCN(C(=O)c3cccc(S(=O)(=O)N4CCc5ccccc5C4)c3)CC2C)c1` (stereo not drawn), for which the activation was -2.28%. As to `O=C(COC(=O)c1ccccn1)NNC(=O)c1ccc(Br)cc1`, the activation was -2.22%.

On to `O=C(COC(=O)/C(=C/c1cccs1)c1cccs1)NCc1ccccc1Cl`, for which the activation is -2.32%.

Consider `CC1(C)N=C(N)NC(Nc2ccc(Cl)cc2)=N1`, for which the activation is 0.62%.

Regarding `CC(=O)Nc1nc2ncccn2c1-c1ccc(C(F)(F)F)cc1`, the activation was -1.9%.

As to `O=C(CCCCCN1C(=O)C2C3C=CC(C3)C2C1=O)Nc1ccccn1` (stereo not drawn), the activation is 2.04%.

Consider `C=C(C)C1CC23C(=O)C4(C(=O)c5ccccc5)C[C@@]5(C)CCC(CC2C1(C)C)(C4=O)C35OC` (stereo partly drawn), for which the activation was -1.07%. To `O=C(c1cc(COc2ccc(F)cc2F)on1)N1CCOCC1` belongs 1.67%. As to `N#Cc1cccc(C(=O)NCC2CCN(C(=O)C(=O)c3cc4ccccc4o3)CC2)c1`, the activation is -1.58%. As for `Cc1cc2ncn(CCCCOc3ccccc3)c2cc1C`, the activation was -1.91%.
